Akt phos inh: blocks phosphorylation of Akt; Neuro2A IGF-stimulated pAkt S473 HTRF, 20 min; active compounds read low; activity change, % for hits at 50 µM; 360,000 tested, 0.32% active; AID 651550; in the data active = activity change below about -80%; inconclusive = mostly about -51% to -80%; note: % is set by controls: 0 for no effect and ±100 for the full control effect
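Neuro2A cells in DMEM with 0.5% FBS, overnight at 37 deg C, given compound at single 50 µM final, then IGF (6 nM final) for 20 min at 37 deg C. Lysed; phospho-Akt Ser473 by HTRF after 24 h, 665/615 ratio.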
Mito fusion act: inhibitors of mitochondrial division or activators of mitochondrial fusion | 320,000 tested, 0.23% active | AID 485298 | Potency, µM (titrated, usually from 46.1 µM), for inactives: top-dose growth rescue (activation), most hits filed as activators | S. cerevisiae fusion-defective mutant growth rescue, CellTiterGlo 48 h; note: potency is the fitted concentration of half-maximal effect; % of control where 0% means no effect; nearly all actives have a fitted effect of over 45% in size
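Luminescent cell viability in 1536-well qHTS format served as the measure of rescued growth in ts fusion-mutant S. cerevisiae cultured on non-fermentable YPEG for 48 hours at 37C.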
Anesthetic bind: binds horse apoferritin like a general anesthetic. P02791. apoferritin/1-aminoanthracene competitive binding, fluorescence. Potency, µM (doses to about 77.5 µM), for inactives: at the top dose activity change, negative = displacement, usual class: inhibitors. 350,000 tested, 0.074% active. AID 485281; note: potency is the fitted concentration of half-maximal effect; % is set by controls: 0 for no effect and ±100 for the full control effect; nearly all actives have a fitted effect of over 20% in size
Target sequence (P02791 2-175 limits assumed): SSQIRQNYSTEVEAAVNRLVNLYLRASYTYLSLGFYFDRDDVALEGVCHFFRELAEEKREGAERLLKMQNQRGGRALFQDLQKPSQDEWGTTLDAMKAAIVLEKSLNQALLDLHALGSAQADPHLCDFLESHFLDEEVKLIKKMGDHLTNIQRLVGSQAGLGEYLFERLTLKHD
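10 uM apoferritin + 50% sat. 1-AMA, PBS; cpd 10 min RT; Ex380/Em535 endpoint; normalized to free probe vs complex; 4-param Hill fit; propofol titration as pos. ctrl.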
TDP-43 yeast inh: inhibitors of TDP-43 toxicity in yeast; TDP-43 expressing yeast growth rescue, BacTiter-Glo, 24 h; Potency, µM (highest dose often 46.1 µM), for inactives: top-dose growth rescue (activation), actives largely listed as activators; 410,000 tested, 1.8% active; AID 652104; note: potency is the fitted concentration of half-maximal effect; % of control where 0% means no effect; nearly all actives have a fitted effect of over 50% in size
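Readout is BacTiter-Glo luminescence of cell growth, so inhibitors register as activators. TDP-43-expressing yeast at OD600=0.02 in galactose medium, after raffinose pregrowth to mid-log, were incubated with compound for 24 hr at 30 deg C.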
aSyn rescue: alpha-synuclein toxicity inhibition in yeast; Potency, µM (top dose mostly 46.1 µM), inactives show at the top dose growth rescue (activation), usual class: activators; 370,000 tested, 0.14% active; Yeast expressing alpha-synuclein, growth rescue, BacTiter-Glo, 24 h; note: potency is the fitted concentration of half-maximal effect; % of control where 0% means no effect; nearly all actives have a fitted effect of over 65% in size
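Readout is rescue of growth in alpha-synuclein-expressing yeast, so inhibitors of toxicity appear as activators. Growth after 24 hr at 30 deg C in galactose medium is quantified by luminescence.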
CCT chaperon mod: changes cytosolic chaperonin activity | purified chaperonin ATPase assay, HTRF ADP detection, 30 min | activity change, % (concentration not given with the values), hits read low | 360,000 tested, 0.3% active; in the data active = activity change below about -30%; note: % is set by controls: 0 for no effect and ±100 for the full control effect
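Nucleotide hydrolysis assay: TRiC at 20–40 nM final (set by batch activity) with 10 uM ATP, 30 min at 37 °C, in presence of 76 uM compound. Detection by competitive ADP HTRF, 30 min ambient.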
* hit, by the source's call; [ ] = dose if it differs, or a comment. Only some compounds are listed: those with a hit (about 2.5% of all), similar ones and a draw of the others. Unless noted, calls come from the whole dose curve; as a rule, active = well fitted curve in the direction sought with a large enough effect; inconclusive = small, poorly fitted or top-dose-only effect, or another doubt; inactive = no such curve, though single readings can be large; an effect the other way counts as inactive or inconclusive.

Results for CC(=O)Nc1cc(-c2cccc(C(=O)NCCN(C)C)c2)cn2c(-c3ccc(S(C)(=O)=O)cc3)cnc12 ?
Akt phos inh: inactive; TDP-43 yeast inh: 8%; aSyn rescue: 1%; CCT chaperon mod: -2

What do the screens show for `O=c1oc(CCO)cc2ccc(C#Cc3ccsc3)cc12`?
Akt phos inh: inactive; Mito fusion act: 28%; TDP-43 yeast inh: 18µM*; aSyn rescue: -2%; CCT chaperon mod: 0

How did Nc1ncnc2c1ncn2C1CCCC1 do in these assays?
Akt phos inh: inactive; Mito fusion act: -10%; TDP-43 yeast inh: 25%; aSyn rescue: -1%; CCT chaperon mod: 1

What do the screens show for `O=C(Nc1ccc2nc(-c3cccs3)c(-c3cccs3)nc2c1)N1CCCCC1`?
aSyn rescue: 2%

Results for CN1C(=O)/C(=C/c2cccc(Cl)c2)Sc2ccc(C(=O)N3CCOCC3)cc21 ?
Akt phos inh: inactive; Mito fusion act: inconclusive; Anesthetic bind: -5%; TDP-43 yeast inh: 20µM*; aSyn rescue: 16%; CCT chaperon mod: -2

What do the screens show for `COC(=O)c1ccc2c(C)c(C3(O)CCCCC3)[nH]c2c1`?
Akt phos inh: inactive; TDP-43 yeast inh: 20µM*; aSyn rescue: 0%; CCT chaperon mod: 2

Results for COc1ccc(C2=CC(=O)C[C@H](c3ccc(Cl)cc3)C2)cc1 ?
Akt phos inh: inactive; Mito fusion act: inconclusive; TDP-43 yeast inh: inconclusive; aSyn rescue: 2%; CCT chaperon mod: -2

Results for CCOc1ccc(/C=C/c2ccnc3ccccc23)cc1OCC ?
aSyn rescue: 10%

Results for CCOC(=O)N1CCN(C(=O)c2ccc3oc(CCCc4ccccc4)nc3c2)CC1 ?
Akt phos inh: inactive; Mito fusion act: 8%; Anesthetic bind: -13%; TDP-43 yeast inh: 16µM*; aSyn rescue: 6%; CCT chaperon mod: -1

Results for O=C(CSc1nnnn1C1CCCCC1)Nc1nc2c(s1)CCCC2 ?
Akt phos inh: inactive; Mito fusion act: inconclusive; Anesthetic bind: inconclusive; TDP-43 yeast inh: 13µM*; aSyn rescue: inconclusive; CCT chaperon mod: 0

How did N#CCCSc1nc(N2CCOCC2)c2c(c1C#N)CCCC2 do in these assays?
Akt phos inh: inactive; Mito fusion act: -5%; Anesthetic bind: -4%; TDP-43 yeast inh: 18µM*; aSyn rescue: 15%; CCT chaperon mod: 3

How did CCOCCCNC(=S)N1CCN(c2nc(-c3ccccc3)cs2)CC1 do in these assays?
Akt phos inh: inactive; Mito fusion act: 0%; Anesthetic bind: -1%; TDP-43 yeast inh: 20µM*; aSyn rescue: -4%; CCT chaperon mod: -4

What do the screens show for `Cc1ccc(CNC(=O)CCS(=O)(=O)c2cc3c4c(c2)CCN4C(=O)CC3)cc1`?
Anesthetic bind: 0%; TDP-43 yeast inh: 17%

How did Cc1cc(Nc2cccc(C(F)(F)F)c2)nc2ccc(NC(=O)c3cccnc3)cc12 do in these assays?
Anesthetic bind: 1%; TDP-43 yeast inh: inconclusive

How did Cc1cc(C)c(NS(=O)(=O)c2cccc3cccnc23)c(C)c1 do in these assays?
Akt phos inh: inactive; Mito fusion act: 2%; Anesthetic bind: -16%; TDP-43 yeast inh: 2%; aSyn rescue: -3%; CCT chaperon mod: 0

What do the screens show for `O=C(Oc1cccc(-n2cnnn2)c1)C1CCCCC1`?
Mito fusion act: -3%; Anesthetic bind: -27%; TDP-43 yeast inh: 11µM*; CCT chaperon mod: -2

Results for CC(C)c1nnc(NC(=O)CCC(=O)N2CCN(Cc3ccccc3)CC2)s1 ?
Akt phos inh: inactive; Mito fusion act: -5%; Anesthetic bind: -15%; TDP-43 yeast inh: 2%; aSyn rescue: -7%; CCT chaperon mod: -43*

Results for COc1cccc(CN2CCN(C(=O)c3oc4c(F)cccc4c3C)CC2=O)c1 ?
Akt phos inh: inactive; Mito fusion act: 3%; Anesthetic bind: -19%; TDP-43 yeast inh: 20µM*; aSyn rescue: 1%; CCT chaperon mod: -1

Results for CCC(C=C[C@@H]1OC(=O)C=C[C@H]1C)=C[C@H](C)CC=CC(C)=C[C@@H](C)C(=O)[C@@H](C)[C@H](O)[C@@H](C)CC(C)=CC(=O)O ?
Anesthetic bind: 13%[3.34 µM]

Results for CCOC(=O)c1sc(Nc2nc3cc4c(cc3s2)OCO4)cc1C ?
Akt phos inh: inactive; Mito fusion act: 18%; Anesthetic bind: 145%; TDP-43 yeast inh: 19%; aSyn rescue: 4%; CCT chaperon mod: 0

What do the screens show for `CCc1ccc(-n2nc3cc(C)c(NC(=O)c4cc(Cl)ccc4OC)cc3n2)cc1`?
Anesthetic bind: -8%; TDP-43 yeast inh: -20%

Results for Clc1ccc(Nc2nc(C3CC3)cs2)cc1 ?
Akt phos inh: inactive; Mito fusion act: -1%; Anesthetic bind: inconclusive; TDP-43 yeast inh: 14µM*; aSyn rescue: 2%; CCT chaperon mod: -2

What do the screens show for `O=C(C1CCCN(c2ncnc3c2nc2n3CCCCC2)C1)N1CCN(c2cccc(Cl)c2)CC1` (centres undefined)?
Akt phos inh: inactive; Mito fusion act: 8.9µM*; Anesthetic bind: -15%; TDP-43 yeast inh: 20µM*; aSyn rescue: 5%; CCT chaperon mod: -4

Results for CCCN(CCC)CCCNC(=O)C1CCN(c2nc3ccc(CC)cc3s2)CC1 ?
Anesthetic bind: -15%; TDP-43 yeast inh: 4%

Results for O=C(c1ccc(N2CCCC2=O)cc1)N1CCN(c2ccccc2Cl)CC1 ?
Akt phos inh: inactive; Mito fusion act: -5%; TDP-43 yeast inh: 16µM*; aSyn rescue: 5%[1.84 µM]; CCT chaperon mod: -1

How did CCOC(=O)c1sc(Nc2nc3c(OC)cccc3s2)cc1C do in these assays?
Akt phos inh: inactive; Mito fusion act: 6%; Anesthetic bind: 135%; TDP-43 yeast inh: 22µM*; aSyn rescue: 0%; CCT chaperon mod: 4

How did CC[C@H](C)[C@H](NC(=O)[C@H](Cc1cnc[nH]1)NC(=O)[C@@H](NC(=O)[C@H](CCCNC(=N)N)NC(=O)[C@H](CCCCN)NC(=O)[C@H](CCCNC(=N)N)NC(=O)[C@H](CCCCN)NC(=O)[C@@H](N)CC(N)=O)[C@@H](C)CC)C(=O)NCC(=O)N1CCC[C@H]1C(=O)NCC(=O)N[C@@H](CCCNC(=N)N)C(=O)N[C@@H](C)C(=O)N[C@@H](Cc1ccccc1)C(=O)N[C@@H](Cc1ccc(O)cc1)C(=O)N[C@H](C(=O)N[C@H](C(=O)N[C@@H](CCCCN)C(=O)N[C@@H](CC(N)=O)C(=O)N[C@H](C(=O)N[C@H](C(=O)NCC(=O)N[C@H](C(=O)N[C@H](C(=O)N[C@@H](CS)C(=O)O)[C@@H](C)CC)[C@@H](C)O)[C@@H](C)CC)[C@@H](C)CC)[C@@H](C)O)[C@@H](C)O do in these assays?
Anesthetic bind: 3%

How did COC(=O)c1ccc(Cl)cc1NC(=O)N1CC=C(c2c[nH]c3ccccc23)CC1 do in these assays?
Anesthetic bind: 53%; TDP-43 yeast inh: 7%

How did CC(O)CNc1nc2c(c(=O)n(C)c(=O)n2C)n1CCc1ccccc1 (centres undefined) do in these assays?
Akt phos inh: -112%*; Mito fusion act: 2%; Anesthetic bind: -4%; TDP-43 yeast inh: 0%; aSyn rescue: 3%; CCT chaperon mod: 1

How did Cc1nn(Cc2ccc(C(=O)Nc3ccccc3C(F)(F)F)o2)c(C)c1Br do in these assays?
Mito fusion act: -1%; Anesthetic bind: inconclusive; TDP-43 yeast inh: 13µM*; CCT chaperon mod: 2
